# Where “and” joins values, the source holds several entries; their conditions need not be identical. Equal entries are not always repeated. Inconclusive results are not listed. Some compounds were tested as several samples or in several runs, with calls that do not always agree. Calls of active or inactive are those of the source. Rule for the calls, unless noted: active = hit-call score of the fitted dose curve at least 0.9, where 1 is the maximum; inactive = score below 0.9.
# Tests used:
# [1] = CCTE_Shafer_MEA_dev_network_spike_number: CCTE's Neural Network Formation Assay for Number of Network Spikes, Shafer Lab (AID 2284048);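 note: synchronized bursts across electrodes counted on days 5 7 9 12 and integrated as AUC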;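 for AC50: fit as a loss of signal meaning fewer network spikes than DMSO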
# Outline: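 Rat cortical primary cultures on 48-well MEA (16 electrodes/well); continuous exposure DIV 0–12, full medium and treatment exchange DIV 5, 9. Readout: network spike count, AxIS adaptive detection, recordings DIV 5/7/9/12 collapsed to AUC; loss-of-signal fit, DMSO baseline.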
# [2] = CCTE_Shafer_MEA_dev_spike_duration_mean: CCTE's Neural Network Formation Assay for Mean Spike Duration, Shafer Lab (AID 2284051);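 note: mean network spike duration pooled as area under curve over DIV 5 to 12 recordings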;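 for AC50: potency for a decrease in mean network spike duration versus DMSO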
# Outline: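 Spontaneous activity was recorded on days 5, 7, 9 and 12 from rat cortical cultures grown on microelectrode arrays and dosed continuously from day 0, with media and compound renewed after the DIV 5 and 9 recordings. Network-spike duration was collapsed by area under the curve.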
# [3] = CCTE_Shafer_MEA_dev_network_spike_duration_std: CCTE's Neural Network Formation Assay for Standard Deviation of Network Spike Duration, Shafer Lab (AID 2284052);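 note: hits are decreases in network spike duration SD versus DMSO vehicle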
# Outline: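 Network spike duration variability was collapsed across recordings on days 5, 7, 9 and 12 by trapezoidal area-under-curve and fitted downward against DMSO. Cultures were rat cortical neurons on PEI-coated MEA plates, dosed continuously from plating, refed with compound DIV 5/9.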
# [4] = CCTE_Shafer_MEA_dev_per_network_spike_spike_number_mean: CCTE's Neural Network Formation Assay for Mean Number of Spikes in a Network Spike, Shafer Lab (AID 2284053);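 for AC50: fitted as decrease in spikes per network spike relative to DMSO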
# Outline: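 Mean spike count within each network spike, taken in a 0.05 s window at its peak, was recorded on days 5, 7, 9 and 12 and integrated as trapezoidal area under the curve. Rat cortical cultures on MEA plates received continuous compound from day 0, refreshed at medium changes on DIV 5 and 9.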
# [5] = CCTE_Shafer_MEA_dev_per_network_spike_spike_percent: CCTE's Neural Network Formation Assay for Percent of Spikes in a Network Spike, Shafer Lab (AID 2284054)
# Outline: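 Read-out: percent of spikes falling in a 0.05 s window at network-spike peak, from spontaneous MEA recordings on days 5, 7, 9 and 12; trapezoidal AUC; loss of signal versus DMSO. Rat cortical cultures, compound present throughout.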
# [6] = CCTE_Shafer_MEA_dev_AB: CCTE's Alamar Blue Assay for Cytotoxicity in the Neural Network Formation Assay, Shafer Lab (AID 2284083; active = hit-call score of the fitted dose curve at least 0.9, where 1 is the maximum;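 note: resazurin reduction fluorescence as viability of cultured neurons; twelve days of exposure from plating with re-dosing on DIV 5 and 9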)
# Outline: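 Resazurin fluorescence, relative to DMSO, gauges viability after twelve days of exposure that began at plating of rat cortical neurons (1.5 x 10^5 cells/well, 48-well MEA); treatment renewed with full medium exchange on DIV 5 and 9.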
# [7] = CCTE_Shafer_MEA_dev_mutual_information_norm: CCTE's Neural Network Formation Assay for Mutual Information Normalization, Shafer Lab (AID 2284091);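 for AC50: mutual information between electrodes summarised as area under curve across four recording days; potency is for a decrease in mutual information relative to DMSO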
# Outline: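 Neurons from rat cortex were seeded at 1.5 x 10^5 cells/well onto PEI-coated MEAs in a laminin drop, then exposed to compound from day 0 for twelve days. Network recordings on four days gave mutual information, summarised by AUC relative to DMSO.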
# [8] = CCTE_Shafer_MEA_dev_correlation_coefficient_mean: CCTE's Neural Network Formation Assay for Mean Correlation Coefficient, Shafer Lab (AID 2284093);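 for AC50: well mean pairwise spike train correlation integrated as AUC over recording days 5 to 12; potency fitted for loss of correlation relative to DMSO vehicle wells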
# Outline: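 Primary rat cortical neurons on PEI-coated 48-well MEA plates (16 electrodes/well) were exposed from plating day 0 through DIV12, with compound renewed at DIV5 and 9. Pairwise spike correlations were averaged per well; trapezoidal AUC across DIV5, 7, 9, 12.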
# [9] = CCTE_Shafer_MEA_dev_LDH: CCTE's Lactate Dehydrogenase Assay for Cytotoxicity in the Neural Network Formation Assay, Shafer Lab (AID 2284068; active = hit-call score of the fitted dose curve at least 0.9, where 1 is the maximum;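 note: exposure for twelve days from plating with re-dosing on DIV 5 and 9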)
# Outline: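 Primary rat cortical neurons were cultured on PEI-coated MEA plates and exposed from plating through day 12, with compound renewed at medium changes on DIV 5 and 9. LDH activity was read spectrophotometrically; loss of signal versus DMSO indicates reduced viability.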
# [10] = CCTE_Shafer_MEA_acute_LDH: CCTE's Lactate Dehydrogenase Assay for Cytotoxicity in the Neural Acute Assay, Shafer Lab (AID 2284086; active = hit-call score of the fitted dose curve at least 0.9, where 1 is the maximum;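 note: active means LDH release rises above DMSO vehicle level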)
# Outline: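 Medium collected from MEA wells of primary rat cortical cultures (DIV 13 or 15) immediately after 40 min chemical exposure is assayed spectrophotometrically for lactate dehydrogenase activity. Endpoint fitted in positive direction versus DMSO.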
# [11] = CCTE_Mundy_HCI_Cortical_Synap_Neur_Matur_NeuriteSpotCountPerNeuriteLength: CCTE's Synaptogenesis and Neurite Maturation Assay in rat cortical cells for Neurite Spot Count per Neurite Length, Mundy Lab (AID 2284210)
# Outline: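 Read-out: synaptophysin puncta counted along MAP2-stained neurites, normalised to neurite length, by automated high-content imaging. Rat cortical cells; AraC DIV 5; chemical dosing DIV 7; termination DIV 12. DMSO baseline.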
# [12] = test system: DIO2 (gene 1734); experiment: CCTE_GLTED_hDIO2: CCTE's human Deiodinase 2 (DIO2) Inhibition Assay, Great Lakes Toxicology and Ecology Division (GLTED) Lab (AID 2284050; active = hit-call score of the fitted dose curve at least 0.9, where 1 is the maximum)
# Outline: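 Inhibition is judged by reduced iodide release: uninhibited human DIO2 frees iodide from substrate over 3 h, measured afterward by Sandell-Kolthoff colorimetry. Iodinated chemicals or nitrite, iron and thiocyanate may interfere.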
# [13] = test system: DIO3 (gene 1735); experiment: CCTE_GLTED_hDIO3: CCTE's human Deiodinase 3 (DIO3) Inhibition Assay, Great Lakes Toxicology and Ecology Division (GLTED) Lab (AID 2284055; active = hit-call score of the fitted dose curve at least 0.9, where 1 is the maximum;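 note: potency is for inhibition seen as loss of released iodide signal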)
# Outline: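 Human type 3 deiodinase, expressed via adenovirus system, was exposed to test chemicals for 3 hours in a cell-free format. Released iodide was then determined spectrophotometrically by Sandell-Kolthoff; plates ran in triplicate.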
# [14] = UKN5_HCS_SBAD2_cell_viability: Viability Assessment in the University of Konstanz (UKN) Leist Lab Neurite Outgrowth Assay in human iPSC-derived immature Dorsal Root Ganglia Neurons (UKN5) (AID 2284056)
# Outline: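 iPSC-derived immature peripheral neurons (SBAD2) seeded on Matrigel with CHIR99021, SU5402 and DAPT, dosed 1 h later for 24 h. Viability from Hoechst H-33342 and calcein-AM live staining, high-content imaging; bidirectional fit versus DMSO.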
# [15] = UKN5_HCS_SBAD2_neurite_outgrowth: University of Konstanz (UKN) Leist Lab Neurite Outgrowth Assay in human iPSC-derived immature Dorsal Root Ganglia Neurons (UKN5) (AID 2284070); details: actives raise or lower the signal
# Outline: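 Thaw, seed on Matrigel (100.000 cells/cm2), dose 1 h later; at 23 h live-stain with H-33342 and calcein-AM for 60 min; image at 24 h. Neurite area fitted bidirectionally vs DMSO.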
# [16] = UKN2_HCS_IMR90_neural_migration: University of Konstanz (UKN) Leist Lab Neural Crest Cell Migration Assay in human induced IMR90 Pluripotent Stem Cells (UKN2) (AID 2284204); details: actives raise or lower the signal
# Outline: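 Stopper-exclusion migration (cMINC), human iPSC-derived neural crest cells; N2-S + EGF/FGF; compound added 24 h post-stopper removal, 24 h exposure. Readout: calcein-AM/Hoechst 30 min, HCS fluorescence imaging; bidirectional fitting, DMSO baseline.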
# [17] = UKN4_HCS_LUHMES_neurite_outgrowth: University of Konstanz (UKN) Leist Lab Neurite Outgrowth Assay in human LUHMES cells (UKN4) (AID 2284206); details: actives raise or lower the signal
# Outline: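 Human LUHMES cells were differentiated for two days, replated and treated with chemicals for 24 h. Neurite outgrowth was quantified as calcein-stained neurite area by HCS imaging, fitted bidirectionally relative to DMSO.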
# [18] = IUF_NPC1b_proliferation_BrdU_72hr: Leibniz Research Institute for Environmental Medicine (IUF) 72-hour Neural Progenitor Cell Bromodeoxyuridine (BrdU) Proliferation Assay (NPC1b) (AID 2284207)
# Outline: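 Luminescent BrdU ELISA measured DNA synthesis during the last 16 h of a 72 h exposure of primary human neural progenitor spheres grown with EGF and FGF. Signal was fitted relative to DMSO controls.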
# [19] = IUF_NPC1_viability_72hr: Viability Assessment at 72 hours in the Leibniz Research Institute for Environmental Medicine (IUF) Neural Progenitor Cell Proliferation Assay (NPC1) (AID 2284209)
# Outline: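 Spheres of primary human neural progenitors were plated singly in proliferation medium and treated for 72 h. Mitochondrial reduction of resazurin was then measured by fluorescence and analysed against DMSO controls.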
# [20] = IUF_NPC1a_proliferation_area_72hr: Leibniz Research Institute for Environmental Medicine (IUF) 72-hour Neural Progenitor Cell Proliferation Area Assay (NPC1a) (AID 2284208)
# Outline: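 Read-out: increase in sphere area over 72 h by automated phase-contrast imaging, fitted in positive direction versus DMSO baseline. One hNPC sphere (0.25-0.35 mm) per well in EGF/FGF medium; growth-factor withdrawal served as positive control.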
compound,measurement,setting,value
CC[C@H](C)C(=O)O[C@H]1C[C@H](O)C=C2C=C[C@H](C)[C@H](CC[C@@H](O)C[C@@H](O)CC(=O)O)[C@H]21,AC50,[1],143 nM (active)
same,AC50,[2],37 nM (active)
same,outcome,[3],inactive
same,outcome,[4],inactive
same,AC50,[5],1.88 µM (active)
same,AC50,[6],2.43 µM (active)
same,AC50,[7],1.97 µM (active)
same,AC50,[8],4.32 µM (active)
c1ccc2cc3ccccc3cc2c1,outcome,[1],inactive
same,outcome,[2],inactive
same,outcome,[3],inactive
same,outcome,[4],inactive
same,AC50,[5],0.218 µM (active)
same,outcome,[5],inactive
same,outcome,[9],inactive
same,outcome,[10],inactive
same,outcome,[7],inactive
same,outcome,[8],inactive
same,outcome,[11],inactive
COc1cc(C(C)C)c2c(c1)S(=O)(=O)N(COc1cc(=O)n3cccc(OCCN4CCCCC4)c3n1)C2=O,AC50,[12],11.7 µM (active)
same,AC50,[13],4.67 µM (active)
CCCCCCCCCCCCCCCCOS(=O)(=O)O,AC50,[12],28.9 µM (active)
same,AC50,[13],6.12 µM (active)
COc1cc2c(c(OC)c1OC)-c1ccc(OC)c(=O)cc1[C@@H](NC(C)=O)CC2,AC50,[1],26 nM (active)
same,AC50,[2],24.8 nM (active)
same,AC50,[3],3.22 nM (active)
same,AC50,[4],12.7 nM (active)
same,AC50,[5],0.003 µM (active)
same,AC50,[9],16.7 nM (active)
same,AC50,[6],0.0232 µM (active)
same,AC50,[7],0.0238 µM (active)
same,AC50,[8],0.0234 µM (active)
same,outcome,[11],inactive
NC(=O)N1c2ccccc2C=Cc2ccccc21,outcome,[1],inactive
same,outcome,[2],inactive
same,outcome,[3],inactive
same,outcome,[4],inactive
same,outcome,[5],inactive
same,outcome,[14],inactive
same,outcome,[9],inactive
same,outcome,[15],inactive
same,outcome,[7],inactive
same,outcome,[8],inactive
same,outcome,[16],inactive
same,AC50,[17],150 µM (active)
same,outcome,[11],inactive
OC(Cn1cncn1)(Cn1cncn1)c1ccc(F)cc1F,outcome,[1],inactive
same,outcome,[2],inactive
same,outcome,[3],inactive
same,outcome,[4],inactive
same,outcome,[5],inactive
same,outcome,[9],inactive
same,outcome,[6],inactive
same,outcome,[7],inactive
same,outcome,[8],inactive
same,outcome,[11],inactive
CCCC(CCC)C(=O)O,outcome,[1],inactive
same,outcome,[2],inactive
same,outcome,[3],inactive
same,AC50,[4],576000 nM (active)
same,AC50,[5],488 µM (active)
same,AC50,[14],5000 µM (active)
same,outcome,[9],inactive
same,AC50,[15],5000 µM (active)
same,outcome,[6],inactive
same,outcome,[7],inactive
same,outcome,[8],inactive
same,outcome,[16],inactive
same,AC50,[17],7760 µM (active)
same,AC50,[18],1040 µM (active)
same,AC50,[19],2090 µM (active)
same,outcome,[11],inactive
CCc1ccc(O)c(C(C)(C)C)c1,outcome,[10],inactive
O=S(=O)(O)c1ccc(N=Nc2c(O)ccc3cc(S(=O)(=O)O)ccc23)cc1,outcome,[10],inactive
Nc1ccn([C@@H]2O[C@H](CO)[C@@H](O)[C@@H]2O)c(=O)n1,AC50,[1],144 nM (active) and 143 nM (active)
same,AC50,[2],145 nM (active) and 889 nM (active)
same,AC50,[3],65.6 nM (active) and 636 nM (active)
same,AC50,[4],118 nM (active) and 206 nM (active)
same,AC50,[5],179 nM (active) and 84 nM (active)
same,outcome,[14],inactive
same,AC50,[9],20.4 µM (active) and 2.69 µM (active)
same,AC50,[15],1.2 µM (active)
same,AC50,[6],18.5 µM (active) and 1.67 µM (active)
same,AC50,[7],89.3 nM (active) and 97.6 nM (active)
same,AC50,[8],89.9 nM (active) and 112 nM (active)
same,outcome,[16],inactive
same,outcome,[17],inactive
same,outcome,[18],inactive
same,AC50,[20],0.109 µM (active)
same,AC50,[19],0.191 µM (active)
same,AC50,[11],23.2 µM (active)
same,outcome,[11],inactive
OCc1ccccc1,outcome,[10],inactive
CC(C)C(=O)Nc1ccc([N+](=O)[O-])c(C(F)(F)F)c1,outcome,[10],inactive
NCC(F)(F)C(F)(F)C(F)(F)C(F)(F)F,outcome,[1],inactive
same,outcome,[2],inactive
same,outcome,[3],inactive
same,outcome,[4],inactive
same,outcome,[5],inactive
same,outcome,[6],inactive
same,outcome,[7],inactive
same,outcome,[8],inactive
C=CCc1cc(S(=O)(=O)c2ccc(O)c(CC=C)c2)ccc1O,AC50,[12],120 µM (active)
same,AC50,[13],62.5 µM (active)
same,outcome,[10],inactive
OC(CCl)CCl,outcome,[10],inactive
